Compound activity as filed in PubChem BioAssay.
The list is not random: actives were taken first. Their share in the collection is about 6.8%.
T cruzi growth-1: inhibitors of T. cruzi proliferation. T. cruzi beta-gal in NIH3T3, GalScreen luminescence, 90 h. inhibition, % at 8.34 µM. 77,000 tested, 5.9% active;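 active means mean inhibition above about 93%, with at least 55% of replicates each passing it, limit read from the data, passing the limit was not always enough; inconclusive means only one of those two conditions holds; inactive means neither condition holds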
Pf Dd2 inh: blocks growth of Plasmodium falciparum Dd2 parasites; 94,000 tested, 2.3% active; activity change, % at 10 µM; AID 1159554; P. falciparum Dd2 growth, SYBR Green, 72 h; hits give low values; in the data active means activity change below about -80%; inconclusive means no clear call, values can overlap the other calls
C diff HTS: blocks growth of Clostridium difficile | growth activity, negative = inhibition, % at 16 µg/mL (by protocol) | 86,000 tested, 0.25% active | Clostridium difficile clinical isolate growth, OD600, 24 h; hits give low values | AID 1259249;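 active means mean growth activity at or below -80% and every replicate also at or below -80%; inconclusive means mean at or below -80% but some replicate above -80%; inactive means mean growth activity above -80%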
T cruzi growth-2: inhibitors of T. cruzi proliferation; shares compounds with T cruzi growth-1; T. cruzi beta-gal in NIH3T3, GalScreen luminescence, 90 h; inhibition, % at 8.35 µM; 5,600 tested, 72% active; AID 651739;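 active means mean replicate inhibition above about 95% and at least 55% of replicates individually reaching it, limit read from the data; inconclusive means only one of the two criteria is met; inactive means neither criterion is met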
T cruzi growth-3: blocks T. cruzi growth in NIH3T3 host cells; 5,600 tested, 21% active; inhibition, % at 2.09 µM; T. cruzi beta-gal in NIH3T3, GalScreen luminescence, 90 h; shares compounds with T cruzi growth-1; AID 651740;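 active means mean inhibition above about 95%, with at least 55% of replicates also reaching it, limit read from the data; inconclusive means meets just one of the two conditions; inactive means meets neither condition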
NIH3T3 tox: cytotoxicity in mouse NIH/3T3 fibroblasts | 5,600 tested, 14% active | cytotoxicity (signal decrease), % at 8.35 µM | shares compounds with T cruzi growth-1 | NIH/3T3 viability, CellTiter-Glo ATP luminescence, 90 h | AID 651742;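 active means mean signal decrease across replicates above about 35% based on untreated-well scatter, with enough replicates individually passing, limit read from the data; inconclusive means no rule stated though some were filed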
NIH3T3 tox 2: cytotoxicity in mouse NIH/3T3 fibroblasts; NIH/3T3 viability, CellTiter-Glo ATP luminescence, 90 h; 5,600 tested, 56% active; shares compounds with T cruzi growth-1; inhibition, % at 24.9 µM; AID 651744;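 active means mean loss of cell viability signal at or above a set limit, and enough replicates individually reaching it; inconclusive means meets only the mean limit or only the replicate share; inactive means meets neither condition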
Numbers stand for hits; . = inactive; ? = inconclusive; / = no result shown.

SMILES | T cruzi growth-1 | Pf Dd2 inh | C diff HTS | T cruzi growth-2 | T cruzi growth-3 | NIH3T3 tox | NIH3T3 tox 2
Cc1noc(C)c1NC(=O)Nc1ccc2c(c1)C(=O)N([C@H](C)CO)C[C@@H](C)[C@H](CN(C)Cc1ccncc1)OCCCC[C@H](C)O2 | . | . | . | / | / | / | /
COc1ccc2c3c(n(C)c2c1)[C@@H](CO)N(C)CC31CN(C(=O)c2ccc3c(c2)OCO3)C1 | / | . | . | / | / | / | /
C[C@@H]1CN([C@@H](C)CO)S(=O)(=O)c2ccc(-c3ccncc3)cc2O[C@H]1CN(C)C(=O)C1CCC1 | 108.1 | . | / | 102.8 | . | . | 45.7
C[C@@H]1CN([C@H](C)CO)C(=O)c2cccc(NC(=O)c3nc4ccccc4s3)c2O[C@H]1CN(C)Cc1ccc(C(=O)O)cc1 | . | . | . | / | / | / | /
C[C@@H]1CN([C@H](C)CO)C(=O)c2cccc(NC(=O)Nc3ccc(F)cc3)c2O[C@H]1CN(C)Cc1ccc(C(F)(F)F)cc1 | . | . | . | / | / | / | /
COc1cccc(S(=O)(=O)N(C)C[C@@H]2Oc3ncc(C#Cc4ccc(C(F)(F)F)cc4)cc3C(=O)N([C@H](C)CO)C[C@@H]2C)c1 | 103 | . | . | 96 | 113 | . | 31
CC(C)NC(=O)N1CCCCN2[C@H](CO)[C@@H](c3ccc(C#C[C@H](C)O)cc3)[C@@H]2C1 | 106.1 | . | . | . | . | . | .
CNC[C@@H]1Oc2cc(C#Cc3ccccn3)ccc2S(=O)(=O)N([C@H](C)CO)C[C@H]1C | 103.5 | . | . | 109.6 | . | . | .
CCNC(=O)[C@H]1[C@H](CO)[C@H]2Cn3c(ccc(-c4ccccc4OC)c3=O)[C@H]2N1CC | . | . | . | / | / | / | /
CC(C)CC#Cc1ccc2c(c1)O[C@H](CN(C)Cc1ccccn1)[C@@H](C)CN([C@@H](C)CO)S2(=O)=O | 131.9 | . | . | 96.8 | 113.5 | . | 104.7
COc1cccc(-c2ccc3c(c2)O[C@H](CN(C)C(=O)C2CCCCC2)[C@H](C)CN([C@@H](C)CO)S3(=O)=O)c1 | 117.3 | . | . | 102.6 | . | . | 88.6
CO[C@H]1CN(C)C(=O)c2ccc(NC(=O)c3ccccc3F)cc2OC[C@@H](C)NC[C@@H]1C | . | . | / | / | / | / | /
COC(=O)[C@H]1[C@H](CO)[C@H]2Cn3c(ccc(-c4ccccc4F)c3=O)[C@H]2N1C(=O)c1cnccn1 | . | . | . | / | / | / | /
C[C@@H]1CN([C@@H](C)CO)C(=O)c2c(c3ccccc3n2C)-c2ccccc2CO[C@@H]1CN(C)S(=O)(=O)c1ccccc1F | . | . | . | / | / | / | /
COc1ccccc1-c1cn(CC[C@@H]2CC[C@@H](NC(=O)NC(C)C)[C@H](CO)O2)nn1 | . | . | . | / | / | / | /
N#C[C@@H]1[C@@H](c2ccc(-c3cccc(F)c3)cc2)[C@@H](CO)N1c1nc(-c2ccccc2)cs1 | 99 | . | . | 110 | 99 | . | .
C[C@H](CO)N1C[C@H](C)[C@H](CN(C)S(=O)(=O)c2cccs2)Oc2c(NC(=O)Nc3ccc(C(F)(F)F)cc3)cccc2C1=O | 103.1 | . | . | . | . | 56.1 | 105.1
CNC(=O)C[C@H]1CC[C@H]2[C@@H](COc3ccc(NC(=O)C4CC4)cc3C(=O)N2C)O1 | . | . | . | / | / | / | /
Cc1cccc(S(=O)(=O)N2CC[C@@H]3[C@H]2c2cc(Br)ccc2N(C)[C@H]3CO)c1 | . | . | . | / | / | / | /
C[C@@H]1CN([C@@H](C)CO)C(=O)Cc2cc(NS(=O)(=O)c3ccc(Cl)cc3)ccc2O[C@@H]1CN(C)Cc1ccccc1 | . | . | . | / | / | / | /
COCC#Cc1ccc([C@H]2[C@H]3CN(S(=O)(=O)c4ccccc4C)CCCCN3[C@H]2CO)cc1 | . | . | . | / | / | / | /
C[C@H]1CCCCO[C@H](CN(C)S(=O)(=O)c2ccccc2)[C@@H](C)CN([C@@H](C)CO)C(=O)c2cc(NC(=O)NC3CCCCC3)ccc2O1 | . | . | . | / | / | / | /
C[C@H](CO)N1C[C@H](C)[C@H](CN(C)Cc2ccc(C(F)(F)F)cc2)Oc2c(NC(=O)Nc3cccc4ccccc34)cccc2C1=O | 111.0 | . | / | 102.8 | . | . | 29.9
Cc1nn(C)cc1NC(=O)C[C@H]1CC[C@H]2[C@H](COc3ccc(NC(=O)C(C)C)cc3C(=O)N2C)O1 | . | . | . | / | / | / | /
COc1ccc(OC)c(NC(=O)CN=[N+]=[N-])c1 | / | / | . | / | / | / | /
SMILES | T cruzi growth-1 | Pf Dd2 inh | C diff HTS | T cruzi growth-2 | T cruzi growth-3 | NIH3T3 tox | NIH3T3 tox 2
CCC(=O)N1CC2(C1)CN(Cc1ccc(Cl)cc1)[C@H](CO)c1[nH]c3cc(OC)ccc3c12 | / | ? | . | / | / | / | /
C[C@@H]1CN([C@H](C)CO)C(=O)c2cc(C#Cc3cccnc3)cnc2O[C@H]1CN(C)Cc1ccccc1 | . | . | / | / | / | / | /
C[C@@H]1CCCCO[C@@H](CN(C)Cc2ccc(C(=O)O)cc2)[C@H](C)CN([C@H](C)CO)C(=O)c2cc(NC(=O)Nc3cccc4ccccc34)ccc2O1 | . | . | . | / | / | / | /
O=C(C[C@@H]1C[C@@H]2c3cc(NC(=O)Nc4ccccc4)ccc3O[C@@H]2[C@H](CO)O1)NCC1CC1 | 102 | . | . | . | . | . | .
OC[C@@H]1[C@@H](c2ccc(C#Cc3ccccc3)cc2)[C@@H]2CN(Cc3cncnc3)CCCCN12 | 100.8 | . | . | 98.0 | . | . | 103.5
C[C@@H]1CN([C@H](C)CO)S(=O)(=O)c2ccc(C3=CCCCC3)cc2O[C@H]1CN(C)S(=O)(=O)c1ccc(F)cc1 | 122 | . | . | 103 | . | 42 | 88
C=CC1CN(S(=O)(=O)c2ccc(Br)cc2)C(=O)N1c1ccc(Br)cc1 (stereo not drawn) | / | / | . | / | / | / | /
COc1ccc(NC(=O)N2CCCCN3[C@H](CO)[C@@H](c4ccc(-c5ccccc5C)cc4)[C@H]3C2)cc1 | 109.1 | . | . | 102.7 | . | 40.3 | 102.9
COc1ccc(NC(=O)N(C)C[C@H]2OCCCC[C@@H](C)Oc3ccc(NC(=O)C4CCCCC4)cc3C(=O)N([C@@H](C)CO)C[C@H]2C)cc1 | 97 | . | . | 98 | . | . | .
C[C@H](CO)N1C[C@H](C)[C@H](CN(C)CC2CC2)OCCCC[C@H](C)Oc2ccc(NC(=O)Nc3ccccc3)cc2C1=O | 98 | . | . | 104 | . | . | .
C[C@H]1CN([C@@H](C)CO)S(=O)(=O)c2ccc(C#Cc3ccccn3)cc2O[C@@H]1CN(C)Cc1ccccc1 | . | . | . | / | / | / | /
